For 118 molecules, inhibition results are on record in PubChem BioAssay AID488890 (Southern Research Specialized Biocontainment Screening …, 2010).

Structures are written as SMILES. Out of some 320,000 compounds screened, about 1,300 (0.41%) were called active. Roughly 3% stayed inconclusive and do not appear here. No rule for the calls is given here. Not all results are given here. Measured potencies and affinities stand elsewhere.

A short description of this assay: growth inhibition of non-replicating M. tuberculosis (AID 488890).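 Also: plate controls were DMSO cells for no effect and high antibiotic wells for full effect.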 Particulars: Mycobacterium tuberculosis non-replicating, at 25 µM, stronger effect = higher value.
For orientation: inhibition means the change of the read-out against control, counted positive when it falls. Regarding `N#CC1=C(N)Oc2nc[nH]c(=O)c2C1c1cccs1` (stereo not drawn), the inhibition is -24.7%. Take `Cc1cc(C)n2nc(N)c(N=Nc3ccc(Cl)cc3)c2n1`: the inhibition was determined as 74.1%. On to `Cc1cc(C)n2nc(N)c(N=Nc3cccc(Cl)c3)c2n1`, for which the inhibition worked out at 79.2%. Take `Cc1ccc(CC2S/C(=N/c3ccccn3)NC2=O)cc1` (stereo not drawn): the inhibition was found to be 21.2%. As for `O=C1N/C(=N/c2ccccn2)SC1Cc1ccccc1` (stereo not drawn), the inhibition worked out at 61.6%.

Take `Cn1ccnc1SCC(=O)Nc1cccc(O)c1`: the inhibition worked out at 1.05%. Turning to `CC/C(=N/Nc1ccccc1Cl)c1cnnc(-c2ccccc2)n1`, the inhibition is 5.04%. The result for `COCCNC(=O)Cn1cc(C(=O)c2ccccc2F)c2ccccc21` reads 6.99%. Turning to `CCC(NC(=O)c1cc(COc2cncc(Cl)c2)on1)c1ccncc1` (stereo not drawn), the inhibition was 21.9%. In the case of `CCC(NC(=O)c1cc(COc2cncc(Cl)c2)on1)c1ccc(C)cc1` (stereo not drawn), the inhibition is 61.6%.

As for `COCCCN1C(=O)C(=O)/C(=C(/O)c2ccc(OC(C)C)cc2)C1c1ccc(O)c(OC)c1` (stereo not drawn), the inhibition is -2.98%. The result for `CCc1cc2cccc(C)c2nc1SCC(=O)NNC(=O)c1ccco1` reads -10.6%; that for `C=CCn1c(O)c(C(C)=Nc2ccc(NC(C)=O)cc2)c(=O)[nH]c1=O`, -9.1%. In the case of `C=CCn1c(O)c(C(C)=Nc2ccc(C(=O)O)cc2)c(=O)[nH]c1=O`, the inhibition stood at 6.37%. With `O=C(Nc1ccc(Cl)c(Cl)c1)C1=Cc2ccccc2OC1`, the inhibition stood at 58%. `O=S(=O)(Nc1ccc(Cl)c(Cl)c1)N1CCOCC1`: the inhibition was -2.78%. Take `COc1ccc(S(=O)(=O)N2CCCCCC2)cc1NC(=O)CN1C(=O)CNC1=O`: the inhibition was 13.3%. The result for `CCNC(=O)C(=O)NCC(c1cccs1)S(=O)(=O)c1ccc(C)cc1` (stereo not drawn) reads 2.12%. The result for `CN(C)c1cc[n+](CC(=O)Nc2ccc(Cl)cc2)cc1` reads 9.15%; that for `O=C(O)c1ccccc1-c1nc2cc(Cl)ccc2c(=O)n1O`, -1.37%; that for `O=c1c2cc(Br)ccc2nc(-c2ccccc2)n1O`, 78.6%. For `CCc1nc2ccc(Br)cc2c(=O)n1-c1ccccc1C(F)(F)F`, the inhibition was found to be 26.9%.

On to `COc1ccccc1-c1nc2cc(Cl)ccc2c(=O)n1O`, for which the inhibition is 9.28%.

For the molecule `O=C(OCn1nnc2ccccc2c1=O)c1ccc(S(=O)(=O)N2CCOCC2)cc1`, the inhibition came out at 33.4%.

Take `Cc1nn(-c2ccccc2)c(C)c1NC(=O)COC(=O)c1ccccc1OC(F)F`: the inhibition stood at 9.15%. Turning to `COc1ccc(NC(=O)C(c2ccccc2)c2ccccc2)c(OC)c1`, the inhibition was -2.93%. With `Nc1nc2nc(SCC(=O)N3CCCc4ccccc43)[nH]c2c(=O)[nH]1`, the inhibition was 0.84%. On to `CN(C)CCn1c2c(c(SCC(=O)Nc3ccc4c(c3)OCCO4)nc1=O)CCC2`, for which the inhibition is -16.4%.

Consider `O=C(CNC(=O)c1ccc(Br)o1)NC1CCCCCC1`, for which the inhibition is -0.81%.

Consider `O=C(COC(=O)c1ccc(Br)cc1)NC1CCCC1`, for which the inhibition is 46.5%. As to `Nc1c(Cl)cc(Cl)cc1C(=O)OCC(=O)N1CCOCC1`, the inhibition worked out at 17.1%.

On to `O=C(OCCCN1C(=O)c2ccccc2C1=O)c1ccco1`, for which the inhibition came to 10.6%.

Take `O=C(OCCN1C(=O)c2ccccc2C1=O)c1ccco1`: the inhibition was 15.3%. Turning to `Cc1ccc(C(=O)OCC(=O)NC2CCCCC2)o1`, the inhibition came to 36.7%. On to `O=C(COC(=O)c1cc([N+](=O)[O-])ccc1Cl)NC1CCCC1`, for which the inhibition amounted to 73.8%.

`CC1CCN(C(=O)COC(=O)c2cc(Cl)cc(Cl)c2N)CC1`: the inhibition came out at 78.5%. The result for `CCc1ccc(CNC(=O)CN2C(=O)COc3ccccc32)cc1` reads 14.8%; that for `COc1ccc(S(=O)(=O)N2CCCC2CNC(=O)C(=O)NCc2ccc3c(c2)OCO3)cc1` (stereo not drawn), 10.3%. As to `COC(=O)CCC(=O)OC1(C)C(=O)C=C2C=C(C3CC3)N(C3CCCC3)C=C2C1=O` (stereo not drawn), the inhibition is 21.8%.

On to `NC1=NC(=O)/C(=C/c2ccc(-c3ccc(S(N)(=O)=O)cc3)o2)S1`, for which the inhibition is -4.9%. Regarding `Cc1ccc2c(C(=O)CN3CCN(C(=O)c4ccco4)CC3)c(C)[nH]c2c1`, the inhibition amounted to 14%.

On to `O=C(NC1CCCCC1)C(c1cccnc1)N(C(=O)c1ccc(Cl)nc1)C1CCCCC1` (stereo not drawn), for which the inhibition turned out to be 20.7%. For the molecule `O=C(NC(=S)Nc1ccc2[nH]c(=O)[nH]c2c1)c1ccccc1[N+](=O)[O-]`, the inhibition is -4.02%. Consider `CCNC(=O)CSc1nnc(-c2ccccc2)n1-c1ccc(OCC)cc1`, for which the inhibition was determined as 12%. For `O=C1CSC(=Nc2cccc([N+](=O)[O-])c2)N1`, the inhibition stood at 17.5%. As to `O=C(OCC(=O)N1CCCC1)c1cc([N+](=O)[O-])ccc1Cl`, the inhibition is 67.6%.

With `O=C(COC(=O)c1ccc(Br)o1)NCCNC(=O)COC(=O)c1ccc(Br)o1`, the inhibition stood at 0.38%. With `O=C(COC(=O)c1ccc([N+](=O)[O-])o1)NCCCc1ccccc1`, the inhibition worked out at 73.4%. In the case of `O=C(OCC(=O)N1CCCC1)c1cccc(Br)c1`, the inhibition came out at 67.8%. In the case of `Nc1cccc(CP(=O)(c2ccccc2)c2ccccc2)c1`, the inhibition turned out to be 1.01%. With `COc1cc(NC(=O)c2ccccc2-n2cnnn2)cc(OC)c1`, the inhibition was found to be 10.3%. For `COc1ccc(C2C(C(C)=O)=C(O)C(=O)N2c2ccc(Br)cc2)cc1` (stereo not drawn), the inhibition stood at 29.9%. Take `COC(=O)CSc1nnc(-c2ccncc2)o1`: the inhibition is -0.32%. With `COC(=O)c1ccc(CSc2nnc(-c3ccncc3)n2Cc2ccccc2)o1`, the inhibition was 12.6%.

Regarding `Cc1ccc(OCC(=O)OC(C)C(=O)NC2CCCCC2C)cc1C` (stereo not drawn), the inhibition came out at 65.7%.

For the molecule `Cc1c(C(=O)NCc2ccccc2CN2CCCC2)oc2ccc(F)cc12`, the inhibition was determined as 42%. Regarding `Cc1nc(C)c(C(=O)Nc2ccccc2)s1`, the inhibition is -13.4%. Regarding `Cc1nc(Cl)sc1C(=O)Nc1ccccc1`, the inhibition is -6.17%. Regarding `O=C(NCc1ccco1)c1cccnc1-c1nc2ccccc2s1`, the inhibition was 27.7%. As for `COc1ccc(NC(=O)Nc2nc3ccccc3s2)cc1`, the inhibition is -4.36%. Turning to `O=C(NCc1ccccc1)c1nc2ccccc2s1`, the inhibition amounted to 79.5%.

`COc1ccc(OC)c(NC(=O)c2nc3ccccc3s2)c1`: the inhibition is -0.73%. Turning to `CN(C(=O)COC(=O)CSc1cc(Cl)ccc1Cl)c1c(N)n(Cc2ccccc2)c(=O)[nH]c1=O`, the inhibition amounted to 7.95%. For the molecule `COc1ccc(CC2C(=O)OC(C)(C)OC2=O)c(Cl)c1OC`, the inhibition is -14.3%. Regarding `CCCC1=C(C(=O)OCC)C(c2cccnc2)n2nc(C)nc2N1` (stereo not drawn), the inhibition was -11.9%. The result for `COCCn1c(=O)c2c(nc3n2CC(C)CN3CCc2ccccc2)n(C)c1=O` (stereo not drawn) reads 22.9%; that for `Cc1[nH]c(=O)[nH]c(=O)c1S(=O)(=O)N1CCN(c2ccccc2F)CC1`, -5.44%.

Regarding `COc1ccc(OC)c(C(=O)c2oc3ccccc3c2NC(C)=O)c1`, the inhibition was -5.83%.

With `CCOC(=O)c1sc(=S)n(-c2ccc3c(c2)OCO3)c1N`, the inhibition worked out at 1.96%. `N/C(=N\OC(=O)c1ccc(Cl)cc1)c1ccccn1`: the inhibition turned out to be 28.3%.

Turning to `N/C(=N\OC(=O)c1ccccc1Cl)c1cccc([N+](=O)[O-])c1`, the inhibition amounted to 66.7%. Turning to `N/C(=N\OC(=O)c1ccccc1Cl)c1ccccn1`, the inhibition was -3.97%. With `N/C(=N\OC(=O)c1ccc(Cl)cc1)c1ccc(Cl)cc1`, the inhibition amounted to 69.9%. The result for `C=CCOC(=O)c1cn(CC)c2nc(C)ccc2c1=O` reads -10.5%; that for `CCOC(=O)C1(Cc2cccc(Cl)c2)CCCN(C(=O)c2ccoc2C)C1` (stereo not drawn), 33.8%.

On to `CCOC(=O)NC(CC(=O)O)c1ccc(OC)cc1` (stereo not drawn), for which the inhibition is -4.02%. For `CCn1c(C)nc2cc(C(=O)N/N=C/c3ccc(N4CCOCC4)cc3)ccc21`, the inhibition is 33%.

Regarding `c1ccc2c(c1)CC(N1CCCCC1)c1ccccc1S2` (stereo not drawn), the inhibition stood at 72.9%.

Consider `CN1CCN(C2Cc3ccccc3Sc3ccc(Cl)cc32)CC1` (stereo not drawn), for which the inhibition was 76.8%. Consider `CCOC(=O)C1(Cc2ccc(OC)cc2)CCN(C(=O)c2cncs2)CC1`, for which the inhibition was -27.1%.

As to `CCOC(=O)c1ccc(NC(=O)NCc2ccncc2)cc1`, the inhibition is 15.4%. The result for `CCc1ccc(N2C(=O)c3cc(N4CCOCC4)c([N+](=O)[O-])cc3C2=O)cc1` reads 1.14%; that for `O=[N+]([O-])c1ccc(CSc2nnc3ccccn23)cc1`, 1.79%.

For the molecule `CCc1ccc(NC(=O)CCCn2nc(CC)n3c(cc4occc43)c2=O)cc1`, the inhibition turned out to be 21.1%. On to `CSc1ccc(CCNC(=O)CCc2nnc3ccc(N4CCC5(CC4)OCCO5)nn23)cc1`, for which the inhibition worked out at 11.6%.

As for `COc1ccccc1-c1nc2ccc(Cl)cc2c(=O)n1O`, the inhibition worked out at 11.4%. The result for `Cc1nc2ccc([N+](=O)[O-])cc2c(=O)n1Cc1ccc(Br)cc1` reads -9.44%; that for `O=c1c2ccccc2nc(-c2ccc([N+](=O)[O-])cc2)n1-c1ccccc1`, -1.75%; that for `O=C(Nn1c(-c2ccc(Br)cc2)nc2ccccc2c1=O)c1ccc([N+](=O)[O-])cc1`, 20.4%. As to `Cc1ccc(-c2nc3ccc(Cl)cc3c(=O)n2O)cc1`, the inhibition turned out to be 69.6%. Regarding `Cc1nc2ccc([N+](=O)[O-])cc2c(=O)n1Cc1ccc(Cl)cc1`, the inhibition is -5.97%.

As to `Cc1nc2ccc(Cl)cc2c(=O)n1-c1ccc([N+](=O)[O-])cc1`, the inhibition came out at 36.5%. As to `Nn1c(-c2ccccc2)nc2cc(Cl)ccc2c1=O`, the inhibition is -0.74%. Turning to `CCCNC(=O)c1ccc(Cn2c(=S)[nH]c3c([nH]c4ccc(OC)cc43)c2=O)cc1`, the inhibition is -43.9%.

`CC1Cc2cc(S(=O)(=O)N3CCN(c4ccccc4F)CC3)ccc2N1C(=O)C1CC1` (stereo not drawn): the inhibition turned out to be 31.8%. The result for `CC1Sc2ccc(S(=O)(=O)CCC(=O)N3CCN(c4ccccc4)CC3)cc2NC1=O` (stereo not drawn) reads 12.1%. The result for `COC(=O)C1=C(C)NC(=O)CC1c1cc2c(cc1Br)OCO2` (stereo not drawn) reads -0.49%; that for `Cc1ccccc1C(=O)N1CCN(c2ncccn2)CC1`, -10.1%; that for `CCOC(=O)c1ccc(S(=O)(=O)NC2CC2)cc1`, 0.31%. As to `COc1ccc(COC(=O)CN2C(=O)NC3(CC(C)CC(C)(C)C3)C2=O)cc1F` (stereo not drawn), the inhibition was determined as 7.47%. `CC(C)C[C@H](NC(=O)c1nc[nH]c1C(=O)NCCCCCN)C(=O)OCc1ccccc1`: the inhibition was found to be 18.5%. On to `CCN(CC(=O)Nc1ccc(OC)cc1)C(=O)c1cc2c(s1)CCCCC2`, for which the inhibition was determined as 12.4%.

Consider `CSc1nnc(SCC(=O)Nc2ccc3[nH]c(=O)[nH]c3c2)s1`, for which the inhibition is -17%. With `COc1ccccc1NC(=O)CN1C(=O)COc2ccc(S(=O)(=O)N3CCC(C)CC3)cc21`, the inhibition was found to be 9.4%.

Take `O=S(=O)(c1cccc2nsnc12)N1CCc2ccccc2C1`: the inhibition was 3.1%. In the case of `Clc1ccc(SCCCN2CCCCC2)cc1`, the inhibition worked out at 5.39%. As for `CC1CCCN(CCOCCSc2ccccc2)C1` (stereo not drawn), the inhibition turned out to be 13.4%.

`COc1ccc(S(=O)(=O)N2CCCC(C(=O)NC3CCCCC3)C2)cc1` (stereo not drawn): the inhibition was -6.21%. For `CCOC(=O)CN(C#N)c1nc(C)cc(C)n1`, the inhibition was determined as 1.75%. In the case of `COC(=O)CN(C#N)c1nc(OC)nc(N(C)C)n1`, the inhibition is 2.2%.

In the case of `CCOc1ccccc1OCCCC(=O)Nc1nc2ccccc2[nH]1`, the inhibition is 12.7%. As to `CCOc1ccccc1OCC(=O)Nc1nc2ccccc2[nH]1`, the inhibition amounted to 34.2%. The result for `O=C(COc1ccccc1C(=O)O)Nc1cccc2ccccc12` reads 15.8%; that for `COc1ccc(C(=O)Nc2nc3ccccc3[nH]2)cc1OC`, 22.2%.

Consider `CN(c1cccc(Cl)c1)S(=O)(=O)c1cccc(C(=O)Nc2nc3ccccc3[nH]2)c1`, for which the inhibition amounted to 7.4%. On to `O=C(COc1cccc2ccccc12)Nc1cc(Cl)ccc1C(=O)O`, for which the inhibition was determined as 69.4%.

On to `O=C(COc1ccccc1)Nc1nc2ccccc2[nH]1`, for which the inhibition amounted to 75.5%. `COc1ccc(Cl)cc1C(=O)Nc1nc2ccccc2[nH]1`: the inhibition came out at 62.4%.
